HP1b binding inh – HP1-beta chromodomain-methylated histone interaction inhibition | P83916 | AlphaScreen HP1-beta / biotin-H3K9me3 peptide binding | Potency, µM (highest dose often 114 µM), without a hit: top-dose activity change, negative = inhibition, most hits filed as inhibitors | hit rate 0.56% among 390,000 | AID 540317; further: nearly all actives have a fitted effect of over 70% in size
Target sequence (P83916 whole entry, looked up): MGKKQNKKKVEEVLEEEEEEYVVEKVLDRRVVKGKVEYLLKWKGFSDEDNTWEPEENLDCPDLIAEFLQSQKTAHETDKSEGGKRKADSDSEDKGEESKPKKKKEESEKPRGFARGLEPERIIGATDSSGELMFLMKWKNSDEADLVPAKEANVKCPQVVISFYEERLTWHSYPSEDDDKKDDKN
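AlphaScreen: HP1-beta (50 nM) preformed 30 min with biotin-H3(1-18)K9me3 peptide (50 nM) in PBS pH 7.4, 0.01% Tween-20. Compound added for 30 min at RT, then streptavidin donor/nickel chelate acceptor beads (10 ug/mL) for 30 min.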
G9a inh – inhibitors of human histone lysine methyltransferase G9a | Q96KQ7 | G9a H3K9 monomethylation, AlphaScreen, 2 h | Potency, µM (doses to about 102 µM), for the others: at the highest dose activity, negative = inhibition, usual class: inhibitors | hit rate 8.8% among 350,000 | AID 504332; further: on the % scale 0 is the no-effect control and ±100 the full control effect; nearly all actives have a fitted effect of over 75% in size
Target sequence (Q96KQ7 913-1193 limits assumed): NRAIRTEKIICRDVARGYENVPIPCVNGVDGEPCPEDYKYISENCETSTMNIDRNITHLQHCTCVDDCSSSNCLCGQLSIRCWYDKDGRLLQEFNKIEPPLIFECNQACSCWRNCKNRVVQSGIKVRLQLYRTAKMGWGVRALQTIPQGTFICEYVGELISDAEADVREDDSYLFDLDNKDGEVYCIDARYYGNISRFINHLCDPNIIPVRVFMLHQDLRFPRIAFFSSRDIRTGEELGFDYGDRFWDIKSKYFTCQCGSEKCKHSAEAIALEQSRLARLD
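Compounds were preincubated with 20 nM G9a for 15 min, after which biotinylated H3K9 peptide (500 nM) and SAM (20 uM) started a 2 h room-temperature reaction. Monomethylated product was quantified by antibody-based AlphaScreen chemiluminescence.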
Sfp PPTase inh – blocks B. subtilis Sfp PPTase activity. hit rate 3.5% among 310,000. Potency, µM, for inactives: largest response in the series, negative = inhibition, most hits filed as inhibitors. AID 1490. Q9F4F7. Biochemical Sfp PPTase activity, qHTS;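 further: the enzyme is Sfp with the accession as filed and its product quenches rhodamine fluorescence; 0% = enzyme reaction without inhibitor and -100% = no enzyme wells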
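Step 1, compound plus 15 nM Sfp-PPTase, 15 min, room temperature. Step 2, add rhodamine-CoA (5 uM) and BHQ-2-YbbR (12.5 uM). Step 3, read 525/598 nm fluorescence at 0 and 30 min.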
JMJD2A Tudor – blocks the human JMJD2A Tudor domain | O75164 | AlphaScreen JMJD2A-Tudor / H3K4me3 peptide binding | Potency, µM (doses to about 114 µM), without a hit: top-dose activity change, negative = inhibition, hits mostly inhibitors | hit rate 4.4% among 390,000 | AID 504339; further: on the % scale 0 is the no-effect control and ±100 the full control effect; nearly all actives have a fitted effect of over 50% in size
BAZ2B inh – inhibitors of human BAZ2B bromodomain; Q9UIF8; hit rate 4.4% among 360,000; AlphaScreen BAZ2B-H3K14Ac peptide displacement; Potency, µM (highest dose often 114 µM), without a hit: at the highest dose activity change, negative = inhibition, actives largely listed as inhibitors; further: on the % scale 0 is the no-effect control and ±100 the full control effect; nearly all actives have a fitted effect of over 60% in size
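In this displacement format the biotinylated H3(5-23) peptide acetylated at Lys14 serves as ligand at 50 nM, with BAZ2B at 50 nM in PBS pH 7.4 containing 0.01% Tween-20. Donor and acceptor beads are 10 ug/mL final.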
* = called active by the depositor; ? = inconclusive; . = no result given; [ ] = dose if it differs, or a comment. The list is not random: actives were taken first. Their share in the collection is about 12%. The call rests on the fitted dose curve; in most records, active means well fitted curve in the direction sought with a large enough effect; inconclusive means small, poorly fitted or top-dose-only effect, or another doubt; inactive means no such curve, though single readings can be large; an effect the other way counts as inactive or inconclusive. Potency means the concentration at half of the fitted maximal effect.

SMILES	HP1b binding inh	G9a inh	Sfp PPTase inh	JMJD2A Tudor	BAZ2B inh
COc1cc(-c2n[nH]c(=S)n2C(C)c2ccccc2)cc(OC)c1OC (configuration not stated)	31.8%	.	0.3%	12.6µM*	-1.0%
Cc1ccc(Cl)cc1NC(=O)CN1C(=O)CCc2ccccc21	64.8%	13.7%[59 µM]	.	-4.6%	-12.3%
COc1ccc(/C=C2/SC(=S)N(NS(=O)(=O)c3ccc(C)cc3)C2=O)cc1	?	?	-9.8%	?	39.8µM*
CC(O)c1n(C)c(Cl)c[n+]1C (configuration not stated)	9.0%	11.2µM*	10.4%	?	1.1%
COC(=O)c1ccc(NC(=O)CSc2nc3cc4ccccc4cc3[nH]2)cc1	43.5%	-68.1%[59 µM]	.	-9.3%	-1.8%
CC(C)N=c1cc2n(-c3ccc(Cl)cc3)c3ccccc3nc-2cc1Nc1ccc(Cl)cc1	4.47µM*	2.51µM*	?	7.08µM*	.
COc1ccc(OCC(=O)NNC(=S)NC(=O)C2CCCCC2)cc1	.	12.6µM*	10.9%	.	-7.1%
CCN1C(=O)[C@H]2[C@H]3[C@H](O)[C@H](O)C/C(=N/OC[C@@H](C)[C@H](OCc4ccccc4)C(C)C)[C@@H]3CC[C@@H]2C1=O	.	.	13.1%	.	.
Cn1c(=S)c2[nH]c(SCc3cccnc3)nc2n(C)c1=O	1.2%	.	.	8.91µM*	.
Cc1ccc(/C=N/Nc2ccc3ccccc3n2)o1	-23.8%	-45.7%	9.2%	?	?
COc1ccc(CN2CCNC(=O)C2CC(=O)O)cc1OC (configuration not stated)	45.5%	?	8.3%	-2.8%	-2.9%
COc1cccc(C(Nc2ccccn2)c2oc(CO)cc(=O)c2O)c1 (configuration not stated)	?	1.26µM*	4.47µM*	44.7µM*	79.4µM*
Cc1cc([N+](=O)[O-])nn1CC(=O)Nc1sc2c(c1C(N)=O)CCCC2	-16.9%	31.6µM*	-15.1%	-25.4%	-25.5%
COc1ccc2nc(NC(=O)c3cc(=O)c4cc(C)c(C)cc4o3)sc2c1	5.8%	-5.0%[59 µM]	.	-14.9%	-4.2%
Cc1ccc(C)c(SCC(=O)OCC(=O)c2ccco2)c1	?	?	-4.4%	79.4µM*	50.1µM*
COc1ccc(CNC(=O)c2cc3c(=O)n(Cc4cccs4)ccc3nc2C)cc1	11.8%	17.2%[59 µM]	.	-7.3%	-11.3%
O=C(CNc1ccccc1F)Nc1cccc(S(=O)(=O)N2CCCCC2)c1	14.4%	?	.	-17.7%	-1.1%
COc1ccc(-c2nnc(NC(=O)C3CCCN3S(=O)(=O)c3cccs3)o2)cc1 (configuration not stated)	23.6%	-0.5%	.	?	50.1µM*
CCCCCc1cc(=O)oc2c(C(CCN(CC)CC)c3ccc(OC)cc3)c(OC)cc(OC)c12 (configuration not stated)	-5.7%	10.3%[12.7 µM]	56.2µM*	-32.6%	-30.4%
CCN(CCCNC(=O)CCn1c(=O)[nH]c2ccccc2c1=O)c1cccc(C)c1	29.4%	10µM*	15.3%	-11.5%[57.1 µM]	-23.4%
Oc1ccc(C2CNCc3sccc32)cc1O (configuration not stated)	?	2.99µM*	.	50.1µM*	15.1%
O=C(Oc1ccccc1)N1CCC2(CCCN(c3ccccc3)C2)CC1	.	0.9%[12.7 µM]	-11.6%	.	.
CCOC(=O)CNCCC(=O)c1ccc(Br)cc1	22.2%	7.08µM*	-12.5%	?	?
Cc1ccc(N2CC(NC(=O)c3ccco3)CC2=O)cc1C (configuration not stated)	22.4%	1.1%[59 µM]	.	-3.6%	-0.2%
CCOc1ccc(CCNC(=O)C2Cc3ccccc3N2C(=O)CC)cc1 (configuration not stated)	30.7%	-7.3%[12.7 µM]	.	-3.6%	-12.9%
SMILES	HP1b binding inh	G9a inh	Sfp PPTase inh	JMJD2A Tudor	BAZ2B inh
CC(=O)C1=C(c2ccccc2)NC(=S)NC1c1cc(Cl)c(OC(C)C)c(Cl)c1 (configuration not stated)	?	-8.0%[59 µM]	5.9%	-16.9%	-33.3%
CC1CCC(=NNc2ccc(C(F)(F)F)cc2[N+](=O)[O-])CC1 (configuration not stated)	?	3.55µM*	-2.2%	39.8µM*	10µM*
O=C(c1ccco1)n1nc(-c2ccccc2)nc1NCc1ccc(F)cc1	41.1%	12.4%[59 µM]	.	1.7%	6.3%
Cc1ccc2c(c1)S/C(=C/c1ccc[n+](C)c1)N2CCO	9.0%	14.1µM*	-6.5%	25.1µM*	-35.0%
CCCCCC(=O)NNC1CC(=O)N(c2cccc(OCC)c2)C1=O (configuration not stated)	17.1%	.	-8.2%	-21.7%	16.5%
Cc1[nH]c2ccc3ncccc3c2c1C	26.6%	?	-53.3%	-22.3%	50.1µM*
CSc1ccccc1OCc1cc(C(=O)N(C)Cc2cnccn2)no1	31.4%	.	5.6%	1.4%	-4.7%
COc1cc(/C=C2\SC(=S)N(NC(=O)c3ccccc3O)C2=O)ccc1O	?	-28.8%[2.33 µM]	-18.8%	20µM*	28.2µM*
CCOC(=O)N/N=C1/C[C@@H](O)[C@@H](O)[C@@H]2[C@@H]3C(=O)N(c4cccc(Oc5ccccc5)c4)C(=O)[C@H]3CC[C@@H]12	.	.	5.0%	.	.
CCOC(=O)c1c(NC(=O)c2ccccc2C)sc2c1CC(C)(C)OC2	45.5%	?	31.6µM*	59.7%	52.7%
CC(C)c1ccc(NC(=O)c2cc(S(=O)(=O)N(C)C3CCCCC3)ccc2F)cc1	40.8%	5.7%[59 µM]	.	-9.2%	-0.2%
OCc1c[nH]c(=S)n1CCOc1cccc(C(F)(F)F)c1	15.5%	?	?	22.4µM*	-25.2%
COc1ccc(NCc2nnc(SCC(=O)c3ccc(C)cc3)o2)cc1	-23.1%	14.1µM*	-8.1%	?	?
Cn1c(SCc2ccccc2)nnc1-c1ccco1	-14.1%	-30.2%	12.9%	-12.5%	-17.5%
O=C1N(c2ccccc2)CCN1c1ccccc1	23.9%	-1.5%[0.501 µM]	7.1%	-1.4%	9.8%
O=C(NCCCn1ccnc1)Nc1ccc(Cl)c(Cl)c1	24.3%	-4.4%[59 µM]	15.3%	?	39.8µM*
COc1ccccc1NC(=O)c1ccc2c(c1)CCN2S(C)(=O)=O	39.5%	-2.3%	1.2%	-0.7%	1.6%
COc1ccc(/C=C2\C(=O)NC(=S)N2C(=O)c2ccc(F)cc2)cc1	-2.2%	?	?	?	56.2µM*
COc1ccc(Nc2nc(Cl)nc(N3CCN(c4ccc(OC)cc4)CC3)n2)cc1	.	?	2.8%	.	8.91µM*
O=C(N/N=C/c1ccnc2ccccc12)c1ccccc1O	1.1%	3.9%	4.3%	100µM*	-14.4%
O=S(=O)(c1ccc2ncccc2c1)N1CCN(c2nc(-c3cccs3)nc3ccccc23)CC1	12.7%	.	.	-30.6%	.
CC1CCC2(CC1)NC(=O)N(CC(=O)N1c3ccccc3CC1C)C2=O (configuration not stated)	25.9%	.	.	-4.9%	.
CCOC(=O)C1CCCN(C(=O)Cn2sc3nc(C)cc(C)c3c2=O)C1 (configuration not stated)	?	1.58µM*	1.78µM*	5.62µM*	15.2%
CCn1c(C2CCN(Cc3ccccc3)CC2)n[nH]c1=S	32.1%	-50.6%	6.4%	3.55µM*	7.1%
CCOC(=O)c1c(C)c(-c2ccccc2)n(CC(=O)N2CCN(C)CC2)c1C	10.4%	70.8µM*	-3.0%	-28.9%	-7.0%
COc1ccc(NC(=O)CCS(=O)(=O)c2ccccc2Cl)cc1S(=O)(=O)Nc1ccc(Cl)cc1	19.4%	-5.9%	13.1%	-18.0%	-28.7%
CCOCCCNC(=O)CN1C(=O)COc2ccc(S(=O)(=O)N3CCOCC3)cc21	35.3%	30.5%	19.1%	-2.1%	?
CC(C)c1nc(CNC(=O)CC2C(=O)NCCN2Cc2ccc(F)cc2Cl)cs1 (configuration not stated)	36.1%	.	-2.2%	-29.5%	-13.0%
